Source: PubChem BioAssay
HSP90 refold inh = HSP90 inhibitors, primary screen, cell lysate, luminescence. Heat shock protein HSP 90 (rabbit reticulocyte lysate; luciferase refolding). Rabbit reticulocyte lysate, luciferase refolding luminescence, 3 h. inhibition, % at 5.6 µM. 290,000 compounds, 0.91% hits. AID 1789, 2009;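 active = inhibition above the screen-wide mean plus 3 SD, computed separately per campaign, cut at about 16% in these data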;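 note: inhibitors lower the luminescence because luciferase stays unfolded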
Platelet DG rel = inhibitors of platelet dense granule secretion, primary screen, cell-based, MLPCN, human platelets; AID 1663, 2009; human platelet-rich plasma, SFLLRN dense granule ATP release, luminescence; 300,000 compounds, 0.22% hits; inhibition, %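 (compounds screened at 7.5 µM in platelet-rich plasma)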;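 active = mean replicate score, as percent of positive control, at or above 50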
TWEAK-Fn14 inh = inhibitors of TWEAK-Fn14 signaling, primary screen, luciferase reporter cells, uHTS. TWEAK-stimulated Fn14 reporter cells, luciferase luminescence, 8 h. inhibition, % at 10 µM. 360,000 compounds, 2% hits; in the data active = inhibition above about 50%
TRAIL sens C8 = viability loss with TRAIL in NB7+C8 cells, primary screen, TRAIL sensitizer project, cell-based, ATPlite luminescence. AID 624354, 2012. inhibition (viability loss, TRAIL sensitization), % at 10 µM. 360,000 compounds, 1% hits;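 active = compounds causing at least 50% loss of cell viability in the single-dose screen, relative to plate controls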
PPC-1+TRAIL kill = compounds killing PPC-1 cancer cells with TRAIL present, primary screen, TRAIL potentiator project, ATPLite luminescence, uHTS | PPC-1 cells + TRAIL, ATPLite viability luminescence | AID 1443, 2008 | 220,000 compounds, 0.41% hits | cell killing (% activity), % at 4 µM or 5 µM;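 active = cell killing above 50% in the first pass at 4 µM, then a duplicate retest at 5 µM averaging 50% or more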
TROY NFkB inh = inhibitors of TROY-driven NF-kB signaling, primary screen, Q293 LMP1-TROYcd cells, NF-kB luciferase, uHTS | 360,000 compounds, 0.98% hits | Q293 LMP1-TROYcd NF-kB luciferase reporter, 4 h | inhibition, % at 10 µM | AID 1347056, 2019;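 active = compounds whose plate-normalised and pattern-corrected inhibition of the luciferase reporter signal at the single screening dose is 50% or more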
Hits are given with their value. An excerpt weighted towards active compounds, which were near 3.5% of everything screened.

COc1ccc(NS(=O)(=O)c2cccc(NC(=O)CCC(=O)c3cccs3)c2)cc1 was read as HSP90 refold inh inactive, Platelet DG rel inactive, TWEAK-Fn14 inh inactive, TRAIL sens C8 inactive, PPC-1+TRAIL kill inactive and TROY NFkB inh inactive.
`Cc1cccc(C)c1OCCOC(=O)c1cccc(S(=O)(=O)N2CCOCC2)c1` gave TWEAK-Fn14 inh inactive, TRAIL sens C8 inactive and TROY NFkB inh inactive.
Screening CCCCCCC(=O)Nc1nc(C)c(-c2csc(Nc3cc(Cl)ccc3C)n2)s1 returned HSP90 refold inh inactive, Platelet DG rel inactive, TWEAK-Fn14 inh inactive, TRAIL sens C8 inactive, PPC-1+TRAIL kill inactive and TROY NFkB inh inactive.
Screening COc1ccc(-c2cc(C3CCN(c4ccc(C(C)=O)cc4[N+](=O)[O-])CC3)[nH]n2)cc1 returned HSP90 refold inh inactive, Platelet DG rel inactive, TWEAK-Fn14 inh 71, TRAIL sens C8 inactive, PPC-1+TRAIL kill inactive and TROY NFkB inh 74.
`CC(/C=C1\SC(=S)N(CCC(=O)Nc2cccc(C(=O)O)c2)C1=O)=C\c1ccccc1` gave HSP90 refold inh inactive, Platelet DG rel inactive, TWEAK-Fn14 inh inactive, TRAIL sens C8 inactive and TROY NFkB inh inactive.
For Cc1ccc(Cl)cc1NC(=O)CN1CCOCC1 the results were Platelet DG rel inactive, TWEAK-Fn14 inh inactive, TRAIL sens C8 inactive and TROY NFkB inh inactive.
For O=C(CCNC(=O)C1CCN(S(=O)(=O)c2ccccc2)CC1)NCc1cccnc1 the results were TWEAK-Fn14 inh inactive, TRAIL sens C8 inactive and TROY NFkB inh inactive.
`CC(=O)N1CCN(CCS(=O)(=O)c2ccc(Br)cc2)CC1` gave TWEAK-Fn14 inh inactive, TRAIL sens C8 inactive and TROY NFkB inh inactive.
For CCOC(=O)c1cccc(NC(=O)/C=C/c2ccc3c(c2)OCO3)c1 the results were HSP90 refold inh inactive, Platelet DG rel inactive, TWEAK-Fn14 inh 70, TRAIL sens C8 85, PPC-1+TRAIL kill inactive and TROY NFkB inh 51.
For Cc1cc(C(=O)CSc2nnc(-c3ccc4c(c3)OCO4)o2)c(C)n1-c1ccc(F)cc1 the results were HSP90 refold inh inactive, Platelet DG rel inactive, TWEAK-Fn14 inh 65, TRAIL sens C8 inactive, PPC-1+TRAIL kill inactive and TROY NFkB inh inactive.
COc1ccccc1NC(=O)Nc1nc(CC(=O)N2CCN(c3ccc(F)cc3)CC2)cs1 was read as Platelet DG rel inactive, TWEAK-Fn14 inh 51, TRAIL sens C8 inactive and TROY NFkB inh inactive.
`COc1cc(/C=C2/SC(=S)NC2=O)ccc1OS(=O)(=O)c1ccc(C)cc1` gave HSP90 refold inh inactive, Platelet DG rel inactive, TWEAK-Fn14 inh inactive, TRAIL sens C8 inactive, PPC-1+TRAIL kill inactive and TROY NFkB inh 59.
`O=C(c1cccs1)N1CCN=C1SCc1ccc(F)cc1` gave HSP90 refold inh inactive, Platelet DG rel inactive, TWEAK-Fn14 inh inactive, TRAIL sens C8 inactive, PPC-1+TRAIL kill inactive and TROY NFkB inh 73.
For Cc1nc(SCC(=O)c2ccc(F)c(F)c2)[nH]c(=O)c1Oc1ccc(Cl)cc1 the results were HSP90 refold inh inactive, Platelet DG rel inactive, TWEAK-Fn14 inh inactive, TRAIL sens C8 inactive, PPC-1+TRAIL kill inactive and TROY NFkB inh 53.
CC(=O)Nc1ccc(S(=O)(=O)NCC(=O)NCCCc2ccccc2)cc1 was read as HSP90 refold inh inactive, Platelet DG rel inactive, TWEAK-Fn14 inh 51.0, TRAIL sens C8 inactive and TROY NFkB inh inactive.
Cc1ccc(S(=O)(=O)Nc2ccc3c(c2)C(=O)N([C@@H](C)CO)C[C@@H](C)[C@@H](CN(C)C(=O)NC(C)C)OCCCC[C@H](C)O3)cc1 was read as TWEAK-Fn14 inh inactive, TRAIL sens C8 inactive and TROY NFkB inh inactive.
Screening O=[N+]([O-])c1ccc(/C=N/n2cnc3ccccc32)s1 returned HSP90 refold inh inactive, Platelet DG rel inactive, TWEAK-Fn14 inh 54, TRAIL sens C8 inactive, PPC-1+TRAIL kill inactive and TROY NFkB inh inactive.
`CCCCCCCn1c(=O)c(C(=O)OC)c(N)c2ccccc21` gave HSP90 refold inh inactive, Platelet DG rel inactive, TWEAK-Fn14 inh 51, TRAIL sens C8 inactive, PPC-1+TRAIL kill inactive and TROY NFkB inh inactive.
COc1ccc(CCNC(=O)Nc2nc(C(N)C3CCCCC3)cs2)cc1OC (stereo not given) was read as TWEAK-Fn14 inh inactive, TRAIL sens C8 inactive and TROY NFkB inh inactive.
